Screens as filed in PubChem BioAssay.
PNC assembly inh – High Content Assay for Compounds that inhibit the Assembly of the Perinucleolar Compartment. PC3M PTB-GFP, PNC prevalence imaging, 16 h; hits give low values. activity change (PNC), negative = inhibition, % at 10 µM. actives 3.1% (n = 140,000). AID 2417, 2010;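 active = readout at or below -70, meaning at least 70% loss of cells showing the perinucleolar compartment, a nuclear body marking cancer cells; inconclusive = readout between -30 and a set limit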;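 also: plate controls were DMSO wells for no effect and camptothecin positive control wells for full effect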
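Read-out is percentage of cells bearing a perinucleolar compartment, from automated 20x imaging of fixed, Hoechst-stained PC3M PTB-GFP cells. Cells were seeded 4 h, then exposed 16 h to compound (23 nl of library stock) in duplicate plates.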
15-hLO-2 inh – qHTS Assay for Inhibitors of 15-hLO-2 (15-human lipoxygenase 2) | Polyunsaturated fatty acid lipoxygenase ALOX15B (Homo sapiens), O15296 | purified 15hLO-2, xylenol orange hydroperoxide absorbance | Potency, µM (highest dose often 57.1 µM), for the others: at the highest dose activity change, negative = inhibition, usual class: inhibitors | actives 0.56% (n = 110,000) | AID 881, 2007; also: potency is read from the fitted curve at half-maximal effect; nearly all actives have a fitted effect of over 60% in size
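Purified human 15hLO-2 (50 nM final) preincubated with compounds 15 min at room temperature in 25 mM Hepes pH 7.5, 0.01% Triton X-100, then 45 uM arachidonic acid added for 90 min; hydroperoxide detected via ferrous/xylenol orange, 573/405 nm absorbance ratio.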
ALOX12 inhib – qHTS Assay for Inhibitors of 12-hLO (12-human lipoxygenase) | actives 0.12% (n = 150,000) | Polyunsaturated fatty acid lipoxygenase ALOX12 (Homo sapiens), P18054 | purified 12-hLO, xylenol orange hydroperoxide absorbance | Potency, µM (titrated, usually from 57.1 µM), for inactives: at the top dose activity change, negative = inhibition, actives largely listed as inhibitors; also: potency is read from the fitted curve at half-maximal effect; nearly all actives have a fitted effect of over 55% in size
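Hydroperoxide output read as Fe(III)-xylenol orange absorbance, 573-to-405 nm ratio, after 30 min reaction with 40 uM arachidonic acid. Enzyme: 150 nM purified human 12hLO, 15 min compound preincubation; 25 mM Hepes pH 7.0, room temperature.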
IMPase cell inh – qHTS Assay for Identifying the Cell-Membrane Permeable IMPase Inhibitors; Inositol monophosphatase 1 (Rattus norvegicus), P97697; CHO-M1 cells, IP1 accumulation, HTRF TR-FRET ratio; inhibition (IP1 accumulation), % at 46.1 µM; 120,000 tested, under 10 active; active = well fitted curve in the direction sought with a large enough effect in the signal ratio, not every such curve was filed as active; inconclusive = small, poorly fitted or top-dose-only effect, or a change in a side signal; inactive = no such curve, though single readings can be large or run the other way; the % refers to the signal ratio;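 also: cells stimulated with carbachol in lithium chloride buffer; plate controls were DMSO basal wells for no effect and reference inhibitor wells for full effect; higher means more IMPase inhibition seen as more IP1 and lower FRET ratio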
Target sequence (P97697 whole entry, looked up): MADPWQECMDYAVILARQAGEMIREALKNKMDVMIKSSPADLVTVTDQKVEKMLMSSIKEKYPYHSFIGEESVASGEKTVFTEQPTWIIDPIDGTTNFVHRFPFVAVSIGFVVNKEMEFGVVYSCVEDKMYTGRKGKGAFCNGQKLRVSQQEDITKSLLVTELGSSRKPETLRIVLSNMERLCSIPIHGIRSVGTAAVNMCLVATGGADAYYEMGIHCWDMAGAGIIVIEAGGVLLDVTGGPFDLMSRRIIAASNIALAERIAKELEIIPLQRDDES
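The IP-One HTRF competitive assay in carbachol-stimulated CHO-M1 cells quantifies cellular IP1. Compounds spanned up to 46 uM final, and activity is expressed as AC50 from concentration-response fits of the ratio and donor data.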
HPGD inh – qHTS Assay for Inhibitors of HPGD (15-Hydroxyprostaglandin Dehydrogenase); Potency, µM, without a hit: top-dose activity change, negative = inhibition, most hits filed as inhibitors; actives 4.3% (n = 150,000); purified HPGD, NADH fluorescence kinetic, PGE2 substrate; 15-hydroxyprostaglandin dehydrogenase [NAD(+)] (Homo sapiens), P15428; active = well fitted inhibition curve with a large enough effect, not every such curve was filed as active; inconclusive = small, poorly fitted or top-dose-only effect, or another doubt; inactive = no such curve, though single readings can be large or run the other way; also: potency is read from the fitted curve at half-maximal effect
Target sequence (P15428 whole entry, looked up): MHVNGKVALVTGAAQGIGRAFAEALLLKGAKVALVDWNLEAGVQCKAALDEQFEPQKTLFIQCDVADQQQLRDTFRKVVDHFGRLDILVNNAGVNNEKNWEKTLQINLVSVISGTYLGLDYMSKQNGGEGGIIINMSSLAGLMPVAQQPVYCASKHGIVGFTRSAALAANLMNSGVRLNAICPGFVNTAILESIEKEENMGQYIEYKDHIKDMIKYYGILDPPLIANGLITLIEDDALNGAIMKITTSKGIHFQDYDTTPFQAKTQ
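20 nM HPGD preincubated 15 min at room temperature with compound in 50 mM Tris-HCl pH 8, 0.01% Tween 20. Started with 1 mM NAD+ and 30 uM prostaglandin E2; NADH fluorescence (360/450 nm) read 5 times over 30-s intervals, last minus first.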
IMPase Li cell – qHTS Assay for Identifying the Cell-Membrane Permeable IMPase Inhibitors: Potentiation with Lithium. actives 0.35% (n = 210,000). AID 1457, 2008. CHO-M1 cells, IP1 TR-FRET (IP-One), carbachol + lithium. Potency, µM (titrated, usually from 59.4 µM), inactives show at the highest dose activity, negative = IMPase inhibition, usual class: inhibitors;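 also: IP1 builds up when IMPase is blocked and the TR-FRET signal falls; potency is read from the fitted curve at half-maximal effect; plate controls were basal vehicle for no effect and high inhibitor control for full effect; nearly all actives have a fitted effect of over 50% in size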
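Steps: plate 2000 CHO-M1 cells per well and culture 16–30 h; add compound and lithium; incubate 30 min, 37C; add d2-IP1 tracer and Eu cryptate anti-IP1 antibody in lysis buffer; read after 10 min at room temperature.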
Starred values were filed as active, the others as inactive; ? = inconclusive; · = not tested or not shown; [ ] = another dose, or the depositor's remark. This is a sample that favours compounds with a hit; in the whole collection about 5.3% have one here. Unless noted, calls follow the shape of the dose curve; as a rule, active = well fitted curve in the direction sought with a large enough effect; inconclusive = small, poorly fitted or top-dose-only effect, or another doubt; inactive = no such curve, though single readings can be large; an effect the other way counts as inactive or inconclusive. Unless noted, % is scaled to controls: 0 for no effect and ±100 for the full control effect.

SMILES | PNC assembly inh | 15-hLO-2 inh | ALOX12 inhib | IMPase cell inh | HPGD inh | IMPase Li cell
COCCn1nnnc1CN1CCOCC1 | -11 | -7% | 6% | 0[9.22 µM] | -8% | -18%[38.3 µM]
COc1ccc(N2CSC3=C(C#N)C(c4cccs4)CC(=O)N3C2)cc1 (configuration not stated) | ? | 20µM* | ? | -14 | 7.1µM* | 13µM*
O=C(Nc1cccc([N+](=O)[O-])c1)Nc1cccs1 | · | · | · | · | · | -4%
CC(C)n1c(=NC(=O)c2ccco2)c(C#N)cc2c(=O)n3ccccc3cc21 | -82* | · | -4% | -3 | ? | -2%
O=C(c1ccc(-c2ccc(Cl)cc2)o1)N1CCN(c2ccc([N+](=O)[O-])cc2Cl)CC1 | -20 | -1% | 3% | -1 | -16% | 11%
O=C(O)CN=C1NC2(CCCCC2)Cc2ccccc21 | -100* | · | 4% | 4 | -13% | 2%
N#Cc1cc(C(=O)c2cc(Br)ccc2O)cn(C2CC2)c1=O | -15 | -9% | -16% | -1 | 18µM* | 5%[38.3 µM]
O=C(/C=C1\NC2(CCCC2)Cc2ccccc21)C(=O)N/N=C/c1ccc(O)c(O)c1 | 6 | · | 0.89µM* | · | -25% | 29%
S=c1[nH]nc(C2CCCCC2)n1/N=C/c1ccccn1 | · | · | · | · | · | 3%
O=C(Nc1ccc2c(c1)OCO2)c1ccc(Cl)s1 | -9 | -10% | -11% | 3 | 16µM* | -10%[38.3 µM]
CC(C)=CC(=O)Nc1nnc(-c2ccccc2)s1 | -23 | -5% | 1% | -13 | -29% | 0%
O=c1/c(=C/c2ccco2)sc2n1CN(c1cccc(Br)c1)CN=2 | ? | 12% | ? | 8 | 25µM* | 78%[38.3 µM]
Clc1cccc(OCc2nc(-c3ccncc3)no2)c1 | · | · | · | · | · | 0%
COc1ccc(-c2noc(CCC(=O)N3CCN(Cc4ccccc4)CC3)n2)cc1 | -12 | 6% | 1% | 3 | -5% | 13%[38.3 µM]
COc1cc(O)c(C(=O)c2ccccc2)cc1O | · | -5% | -25% | · | 4.5µM* | 16%
COC(=O)C1CCN(C(=O)/C=C/c2ccccc2)CC1 | -114* | · | -2% | · | -3% | 0%
COc1cccc(/C=N/n2c(-c3n[nH]c4c3CCC4)n[nH]c2=S)c1O | 12 | · | -7% | · | ? | 18%
CSc1cccc(NC(=S)N2CCCN(Cc3ccc(F)cc3)C2)c1 | · | · | · | · | · | 3%
CCOc1cc(C)c(Cl)cc1S(=O)(=O)n1cnc2ccccc21 | -107* | 8% | -3% | 8 | -1% | 31%[38.3 µM]
Cn1c2c(c(=O)n(C)c1=O)C(C(F)(F)F)(C(F)(F)F)N=C(C1CCCCC1)N2 | -93* | · | -2% | · | -1% | 1%
COc1ccccc1-c1ccc(NC2CCCCC2)nn1 | 108 | · | -4% | 4 | 7.1µM* | 13%
COc1ccc(C2CCCN2C(=O)Nc2ccccc2)cc1OC (configuration not stated) | 36 | 6% | -6% | 2 | -8% | 2%[38.3 µM]
Cn1c(=NC(=O)COc2ccccc2)sc2ccccc21 | · | · | · | · | · | 13µM*
O=C(Cc1ccccc1[N+](=O)[O-])NCCSCc1c(F)cccc1Cl | 83 | -6% | -4% | -1 | ? | -3%[38.3 µM]
O=C(Oc1ccccc1)N1CCC[C@@]2(CCN(c3ccccc3)C2)C1 | · | -17% | -16% | · | -10% | 3%
SMILES | PNC assembly inh | 15-hLO-2 inh | ALOX12 inhib | IMPase cell inh | HPGD inh | IMPase Li cell
CC(Oc1ccccc1Cl)C(=O)/C=C/N(C)C (configuration not stated) | -16 | -5% | -26% | 5 | 14µM* | -2%[38.3 µM]
Cc1cccc(-n2ccnc2SCC(=O)N2CCCc3ccccc32)c1C | 9 | · | -3% | -1 | -16% | 9%
CC1(C)CC(=O)C(C(C2=C(O)CC(C)(C)CC2=O)c2ccco2)C(=O)C1 (configuration not stated) | 6 | -20% | -17% | 0 | 10µM* | -22%[38.3 µM]
Cc1ccc(-c2nc(N)s[n+]2-c2ccccc2)cc1 | 35 | · | ? | · | 2.2µM* | 11%
O=C(NCc1ccco1)c1cc2c(s1)CCCCC2 | -21 | -13% | 2% | -6 | 16µM* | 21%
Cc1ccccc1-c1nnc(SCC(=O)N2CCCCC2)o1 | · | · | · | 3 | · | ·
O=C(CC(c1ccccc1)c1ccccc1)NCC1CCCO1 (configuration not stated) | 22 | -2% | 0% | 6 | 7.9µM* | 2%[38.3 µM]
O=C(CNc1ccc2ccccc2c1)N/N=C/c1cc2ccccc2nc1Cl | 3 | · | 4% | · | -13% | 6%
Nn1c(Cc2cccc3ccccc23)nnc1SCCOc1ccc(Br)cc1 | 8 | · | -11% | · | 14µM* | 4%
O=C(COc1ccccc1[N+](=O)[O-])NNC(=O)Nc1cccc2ccccc12 | · | · | · | · | · | 0%
CCc1nnc(NC(=O)CSc2nnc(-c3cccnc3)n2C)s1 | · | · | · | · | · | 2%
N#CC1=C2SCN(Cc3ccco3)CN2C(=O)CC1c1cccc2ccccc12 (configuration not stated) | 3 | ? | ? | 2 | ? | -2%[38.3 µM]
CC1=NN(c2ccc(C)cc2C)C(=O)C1C(c1ccccc1)C1C(=O)N(c2ccc(C)cc2C)N=C1C (configuration not stated) | -1 | -9% | -12% | -3 | ? | 13%[38.3 µM]
COc1ccc(-c2cc(-c3n[nH]c(=S)n3-c3ccccc3OC)[nH]n2)cc1 | 47 | · | -5% | · | 11µM* | 2%
CCCCN(C)C1CCN(C(=S)Nc2cccc(SC)c2)CC1 | · | · | · | · | · | 4%
Cc1cccc(CSc2nc3[nH]ncc3c(=O)[nH]2)c1 | · | · | · | · | · | 16%
O=C(O)c1ccc(Cc2ccccc2C(=O)O)cc1 | · | 1%[11.4 µM] | 1%[11.4 µM] | · | -6% | 3%
O=c1c2c(-c3ccc([N+](=O)[O-])cc3)csc2nc2n1CCC2 | -18 | · | 5% | 8 | 22µM* | 24%
O=C(NN1C(=O)C2C3C=CC(C3)C2C1=O)c1ccncc1 (configuration not stated) | -113* | · | 2% | · | -8% | 3%
COc1ccc(CCNC(=O)c2nc3ncccn3n2)cc1OC | -107* | -1% | 3% | 0 | 2% | 20%[38.3 µM]
CN1CC=C2C(C#N)=C(N)C(C#N)(C#N)C(Cc3ccccc3)C2C1 (configuration not stated) | -119* | 17% | -9% | 0 | ? | 3%
CCc1n[nH]c2c1/C(=N\O)CC(c1ccccc1)C2 (configuration not stated) | -30 | 9% | 0% | -1 | 4µM* | 8%[38.3 µM]
Cc1ccccc1NS(=O)(=O)c1ccc(N2CCCC2=O)cc1 | ? | -5% | -1% | 10 | ? | 6%[38.3 µM]
